Test results from PubChem BioAssay AID1159580 (chemical genetic matrix, 2015).
The campaign covered roughly 5,500 compounds. About 2,000 (36%) were called active. Not shown: some 18% with an inconclusive outcome. Rule as the data show it: active = normalized growth mostly below about 0.91 (no sharp cut-off); inconclusive = no clear call, values can overlap the other calls; inactive = mostly above about 0.92. This is one part of the list.

Assay: chemical genetic growth profiling, strain panel (AID 1159580);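 also: tested at 20 µM; growth read once vehicle control cultures reached saturation at 30 °C; 1 = growth at the plate median or of vehicle wells; lower values mean less growth of the strain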
Settings: S. cerevisiae deletion strains, growth OD

Measured: normalized growth

Cn1c([N+](=O)[O-])cnc1COC(N)=O
inactive: locus YAL013W, strain DEP1, active compounds read low 1.01 | locus YAL021C, strain ccr4, active compounds read low 1.01 | locus YAL026C, strain drs2, active compounds read low 1.02 | locus YAL030W, strain snc1, active compounds read low 1 | locus YBL061C, strain skt5, active compounds read low 1.01 | locus YBR009C, strain hhf1, active compounds read low 0.978 | locus YBR021W, strain FUR4, active compounds read low 1.02 | locus YBR023C, strain chs3, active compounds read low 1.01 | locus YBR171W, strain sec66, active compounds read low 1.01 | locus YBR229C, strain ROT2, active compounds read low 1.01 | locus YBR231C, strain swc5, active compounds read low 0.992 | locus YBR279W, strain paf1, active compounds read low 1 | locus YCL011C, strain gbp2, active compounds read low 1.01 | locus YCL016C, strain dcc1, active compounds read low 1.01 | locus YCL029C, strain bik1, active compounds read low 0.993 | locus YCL069W, strain vba3, active compounds read low 0.987 | locus YCR088W, strain abp1, active compounds read low 1.01 | locus YDL005C, strain med2, active compounds read low 1.01 | locus YDL035C, strain GPR1, active compounds read low 1.02 | locus YDL040C, strain nat1, active compounds read low 0.997 | locus YDL074C, strain BRE1, active compounds read low 1.02 | locus YDL101C, strain DUN1, active compounds read low 1.02 | locus YDL134C, strain PPH21, active compounds read low 1 | locus YDL185W, strain tfp1, active compounds read low 0.978 | locus YDL192W, strain arf1, active compounds read low 0.984 | locus YDR001C, strain nth1, active compounds read low 1 | locus YDR069C, strain doa4, active compounds read low 0.984 | locus YDR101C, strain arx1, active compounds read low 0.986 | locus YDR137W, strain rgp1, active compounds read low 1.04 | locus YDR150W, strain NUM1, active compounds read low 1 | locus YDR159W, strain sac3, active compounds read low 0.983 | locus YDR162C, strain NBP2, active compounds read low 1.01 | locus YDR195W, strain ref2 1.01 | locus YDR297W, strain sur2, active compounds read low 1.02 | locus YDR318W, strain mcm21, active compounds read low 0.985 | locus YDR334W, strain swr1, active compounds read low 1 | locus YDR335W, strain msn5, active compounds read low 1.01 | locus YDR388W, active compounds read low 0.992 | locus YDR392W, strain spt3, active compounds read low 1.04 | locus YDR502C, strain sam2, active compounds read low 0.989 | locus YEL003W, strain gim4, active compounds read low 0.999 | locus YEL037C, strain rad23, active compounds read low 0.998 | locus YEL061C, strain CIN8 (second series), active compounds read low 1 | locus YEL061C, strain CIN8, active compounds read low 1.01 | locus YER015W, strain faa2, active compounds read low 1.01 | locus YER016W, strain bim1, active compounds read low 1.02 | locus YER110C, active compounds read low 0.988 | locus YER111C, strain swi4, active compounds read low 0.998 | locus YER155C, strain BEM2 (second series), active compounds read low 1.02 | locus YER155C, strain BEM2, active compounds read low 1 | locus YER167W, strain BCK2, active compounds read low 1.01 | locus YFR010W, strain ubp6, active compounds read low 0.983 | locus YGL078C, strain dbp3, active compounds read low 0.987 | locus YGL086W, strain mad1, active compounds read low 0.998 | locus YGL167C, strain pmr1, active compounds read low 1 | locus YGL173C, strain kem1, active compounds read low 1 | locus YGL227W, strain vid30, active compounds read low 1.01 | locus YGL240W, strain doc1, active compounds read low 1 | locus YGL248W, strain PDE1, active compounds read low 1.01 | locus YGL253W, strain hxk2, active compounds read low 1.01 | locus YGR078C, strain PAC10, active compounds read low 1.01 | locus YGR135W, strain pre9, active compounds read low 0.983 | locus YGR252W, strain gcn5, active compounds read low 0.981 | locus YHR013C, strain ard1, active compounds read low 1.04 | locus YHR027C, strain rpn1, active compounds read low 1.02 | locus YHR030C, strain SLT2, active compounds read low 1.01 | locus YHR079C, strain IRE1 (second series), active compounds read low 0.991 | locus YHR079C, strain IRE1, active compounds read low 1 | locus YHR094C, strain hxt1, active compounds read low 0.986 | locus YHR129C, strain ARP1, active compounds read low 1 | locus YHR142W, strain chs7, active compounds read low 1.01 | locus YHR200W, strain rpn10, active compounds read low 0.986 | locus YIL066C, strain RNR3, active compounds read low 1.02 | locus YIL073C, strain SPO22, active compounds read low 1.03 | locus YIL125W, strain kgd1, active compounds read low 0.987 | locus YIR030C, strain dcg1, active compounds read low 0.994 | locus YJL092W, strain hpr5, active compounds read low 1.01 | locus YJL095W, strain BCK1 (second series), active compounds read low 1.01 | locus YJL095W, strain BCK1, active compounds read low 1.02 | locus YJL115W, strain asf1, active compounds read low 0.999 | locus YJL129C, strain trk1, active compounds read low 1.02 | locus YJL134W, strain LCB3, active compounds read low 1 | locus YJL154C, strain vps35, active compounds read low 1.01 | locus YJL164C, strain tpk1, active compounds read low 0.993 | locus YJL166W, strain qcr8, active compounds read low 0.988 | locus YJL168C, strain set2, active compounds read low 0.986 | locus YJL187C, strain SWE1 (second series), active compounds read low 1.02 | locus YJR043C, strain POL32, active compounds read low 1.02 | locus YJR066W, strain TOR1, active compounds read low 0.954
